Reference: PubChem BioAssay AID624330 (Southern Research Specialized Biocontainment Screening …, 2012)
“And” between values parts separate entries of the source, which are not always exact repeats. Equal values may be shown once. Hit rate of the full screen: of about 340,000 compounds, about 2,100 (0.62%) were called active.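 Rule for the calls: active = first-screen hits whose inhibition reached a set limit at any dose in the follow-up dose series; inconclusive = inhibition above the set first-screen limit but never retested; inactive = the rest.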 A selection follows. Measured potencies and affinities stand elsewhere.

target: Rac GTPase-activating protein 1 (Homo sapiens) (UniProt Q9H0H5); assay: blockers of MgcRacGAP-driven Rac1 GTP hydrolysis – biochemical, ADP Hunter fluorescence, primary and confirmatory, confirmation (AID 624330); settings: MgcRacGAP-stimulated Rac1 GTP hydrolysis, at 30 µM, active compounds read high, GST-tagged Rac1 F28L mutant substrate;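 note: fluorescence reports GDP produced by GAP-driven GTP hydrolysis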
Sequence (Q9H0H5 whole entry, looked up): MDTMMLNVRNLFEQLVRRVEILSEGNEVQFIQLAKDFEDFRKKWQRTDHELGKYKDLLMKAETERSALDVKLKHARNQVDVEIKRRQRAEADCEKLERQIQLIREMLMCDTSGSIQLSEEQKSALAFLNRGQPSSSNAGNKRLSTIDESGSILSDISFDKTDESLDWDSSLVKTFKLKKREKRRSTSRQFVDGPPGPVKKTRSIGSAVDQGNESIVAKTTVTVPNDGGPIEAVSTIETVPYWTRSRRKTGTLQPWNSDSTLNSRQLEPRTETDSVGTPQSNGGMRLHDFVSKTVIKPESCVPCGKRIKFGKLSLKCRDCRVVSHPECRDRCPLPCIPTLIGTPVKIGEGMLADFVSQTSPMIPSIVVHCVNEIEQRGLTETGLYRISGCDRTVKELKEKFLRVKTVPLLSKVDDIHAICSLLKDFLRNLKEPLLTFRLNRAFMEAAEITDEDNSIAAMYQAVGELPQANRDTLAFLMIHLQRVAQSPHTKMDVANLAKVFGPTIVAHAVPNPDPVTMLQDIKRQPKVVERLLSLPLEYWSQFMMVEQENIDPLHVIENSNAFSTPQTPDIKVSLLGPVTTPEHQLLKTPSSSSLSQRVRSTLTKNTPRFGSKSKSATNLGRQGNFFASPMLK

inhibition, inactive:
O=C(CN(c1ccccc1)S(=O)(=O)c1ccc(Cl)cc1)Nc1cccnc1 -2.54%, C[C@@H](OC(=O)c1[nH]cnc1C(=O)NCc1ccc(CNC(=O)OC(C)(C)C)cc1)c1ccccc1 7.47%, COc1ccccc1NC(=O)CCC(=O)OCC(=O)c1ccc(C)c([N+](=O)[O-])c1 4.59%, Cc1ccc(NC(=O)Cc2nnc(SCC(=O)NC3=NCCS3)n2C)cc1 9.68%, CC(C)Sc1oc(-c2ccco2)nc1S(=O)(=O)c1ccc(F)cc1 9.8%, COc1cc2nc(NC(=O)c3ccc(Cl)cc3)sc(=O)c2cc1OC 12.1%, Cc1cccc(OC(C)C(=O)Nc2nc(-c3ccncc3)cs2)c1 (stereo unspecified) 5.11%, Cc1cccc(Cn2c(N(C)Cc3ccccc3)nc3c2c(=O)[nH]c(=O)n3C)c1 10.6%, C=CCn1c(Cc2ccc(OCC)cc2)nnc1SCC(N)=O 4.65%, Cc1c(Cl)cccc1NC(=S)N1CCN(Cc2ccccc2)CC1 6.91%, COc1cc(/C=N/NC(=O)CCC(=O)Nc2ccc(Br)cc2)ccc1O 25.9%, Cc1nc(CC(=O)N/N=C/c2ccc(OCC(=O)O)cc2)cs1 -8.35%, O=C(CCC(=O)Nc1ccc(Br)cc1)N/N=C/c1ccc(O)cc1 22.7%, O=C(CCC(=O)Nc1ccc(F)cc1)N/N=C/c1ccc(Br)cc1 3.6%, O=C(Cc1ccccc1)NN=Cc1ccccc1 -1.49%, Cc1ccc(NC(=O)CCC(=O)N/N=C/c2cccnc2)cc1 1.87%, COc1cc(/C=N/NC(=O)CCC(=O)Nc2ccc(C)cc2)ccc1O 26.5%, O=C(CCC(=O)Nc1ccc(Br)cc1)N/N=C/c1ccc(F)cc1 3.09%, Cc1ccc(Cl)cc1N1CCN(C(=O)C2CCN(S(=O)(=O)c3cnc[nH]3)CC2)CC1 -2.49%, COc1cc(C(=O)OC(C)C(=O)NC2CCCCC2C)c([N+](=O)[O-])cc1OC (stereo unspecified) -4.78%, Cc1cccc(C)c1NC(=O)N1CC=CCC1 8.07%, CCc1c(C)nc(N2CCN(c3ccccc3)CC2)[nH]c1=O -0.57%, Cc1cc(=O)[nH]c2c1c(-c1ccccc1)nn2C 4.24%, O=C1CN(C(=O)c2ccc(F)cc2)c2ccccc2N1 12.4%, CC(=O)Nc1cccc(NC(=O)c2csc(C)c2)c1 8.66%, O=C(O)c1ccc(N2CCCCC2)cc1O 10.7%, COC(=O)[C@@]1(C)[C@H]2C(=O)N(C)C(=O)[C@H]2[C@H]2CN(C)C(=NC3CCCCC3)N21 9.12%, N#Cc1cnn(-c2nc3sc4c(c3c(=O)[nH]2)CCCC4)c1N 11.7%, CN1C(=O)CCS(=O)(=O)C1c1ccc(Cl)c(Cl)c1 (stereo unspecified) 8.53%, COc1ccc(NC(=O)CSc2nc3c(c(=O)n(C)c(=O)n3C)n2C)c(OC)c1 4.73%, CCOc1ccc(/C=N/NC(=O)CC(=O)Nc2ccc(Cl)c(Cl)c2)cc1 4.45%, O=C(CC(=O)Nc1cccc(Cl)c1)N/N=C\c1ccccc1 1.72%, CC(C)(C)OC(=O)N1CCC(C(=O)N[C@@H](Cc2ccccc2)C(=O)O)CC1 4.57%, CCC(CC)C(=O)c1c[nH]c(C(=O)O)c1 6.73%, Cc1[nH]c2ccccc2c1-c1csc(NC(=O)CSCC(=O)O)n1 19.6%, Cc1[nH]c2ccccc2c1-c1csc(NC(=O)CN2CCOCC2)n1 25.6%, CCOc1ccc(NC(=O)c2ccc(F)c(S(=O)(=O)N3CCCC3)c2)cc1 10.8%, O=C(c1sc2cc(F)ccc2c1Cl)N1CCN(c2ccccc2)CC1 -1.95%, O=c1nc(-c2ccccc2Cl)c2cc(F)ccc2[nH]1 9.68%, CC(=O)Nc1ccc(-n2c(=O)c3ccccc3c3ccccc3c2=O)cc1 8.38%, COc1ccc(Oc2c(Cl)cnn(-c3ccc(F)cc3)c2=O)cc1 4.49%, N#Cc1ccc2c(=O)n(-c3ccccc3)sc2c1 22.6%, O=c1[nH]n(-c2ccccc2Cl)c(=O)c2ccccc12 4.42%, COc1ccc(N2C(=O)C(F)(F)C2c2cccc(F)c2)cc1 (stereo unspecified) 5.49%, CC(=O)Nc1ccc2c(=O)n(-c3ccccc3)sc2c1 23.5%, Cc1cccc(CSC2=NCCN2C(=O)c2ccc(S(=O)(=O)N(C)C)cc2)c1 4.49%, CCOC(=O)CNC(=O)Cn1cnc2c(nnn2-c2ccc(C)cc2)c1=O 1.26%, COCCOCC(O)CN1CCN(c2ccc(C)cc2)CC1 (stereo unspecified) 24.5%, C[C@@H]1CN([C@@H](C)CO)C(=O)CCCn2nncc2CO[C@H]1CN(C)C(=O)OCc1ccccc1 7.03%, CN1CCN(S(=O)(=O)c2cccc(C(=O)N(C)CC(=O)Nc3ccc(F)c(F)c3F)c2)CC1 9.79%, Cc1ccc2nc(SCC(=O)NCc3ccc(F)cc3)nc(=O)n2c1 6.12%, Cc1ccc(C(=O)Nc2ccc(N3CCOCC3)cc2)cc1S(=O)(=O)N1CCCCC1 3.29%, O=c1c2cc(C(F)(F)F)ccc2sn1-c1ccccc1 24.6%, O=c1c2cc(F)ccc2sn1-c1ccc(F)cc1 30.6%, OCCOCCN1CCN(C(=S)Nc2ccccc2)CC1 6.01%, OCCOCCN1CCN(C2=Nc3ccccc3Sc3ccccc32)CC1 -0.15% and -4.72%, COC(=O)C1CCN(Cc2cn(Cc3ccccc3)nc2-c2cc3ccccc3o2)CC1 13.5%, COCCNC(=O)C(OC(=O)c1nsc(Cl)c1Cl)C(C)C (stereo unspecified) 10.9%, CCCN(CC(=O)Nc1cc(Cl)ccc1Cl)C(=O)c1ccc(N2CCCC2=O)cc1 3.44%, COc1cc(/C=N/NC(=O)c2cc(-c3cccc(Br)c3)nc3ccccc23)cc(OC)c1O 13.9%, O=C1NC(=S)SC1=Cc1cc(Br)ccc1O 16.8%, O=C1NC(=S)SC1=Cc1ccc(F)cc1 15.8%, O=C1NC(=O)C(=Cc2ccc(Cl)cc2Cl)S1 7.66%, Cc1cc(/C=C2\SC(=S)NC2=O)c(C)n1C 26.3%, Cc1nn(C)cc1/C=C1\SC(=S)NC1=O -1.15%, O=C1NC(=S)SC1=Cc1ccc(Cl)cc1 8.39%, Cc1cccc(NC(=O)CN2C(=O)NC(C)(c3ccc4c(c3)OCO4)C2=O)c1 (stereo unspecified) 3.23%, O=C(CSc1ncn[nH]1)N1CCN(c2nnc(-c3ccccc3)c3ccccc23)CC1 11.7%, Cc1cc(C)nc(N/N=C/C2=C(N3CCOCC3)C(=C/c3ccccc3)/CC2)n1 9.21%, COc1ccc(N=C2C(=O)N3c4c(cccc42)C(C)=CC3(C)C)cc1 13.7%, C=CCN(Cc1nc(-c2ccc(OC)cc2)no1)C(=O)c1ccc2c(c1)OCO2 2.96%, CCN(CC)c1ccc(/C=N/N2CCN(Cc3ccccc3Cl)CC2)cc1 -3.36%, Cn1cccc1/C=N/N1CCN(Cc2ccccc2)CC1 23%, Clc1ccc(/C=N/N2CCN(Cc3ccccc3Cl)CC2)cc1 12%, Cn1cccc1/C=N/N1CCN(Cc2cccc3ccccc23)CC1 25.4%, Cc1ccc(NC(=S)NCc2ccc3c(c2)cc(C)n3C)c(C)c1 9.16%, O=C(COC(=O)c1ccc(O)cc1)Nc1cccc(S(=O)(=O)N2CCCCC2)c1 5.81%, C=C(C)c1ccc(C(C)(C)NC(=O)N(Cc2ccccc2)Cc2ccco2)cc1 0.01%, CC(=O)Oc1ccc2oc(/C=C/N(C)C)c([N+](=O)[O-])c2c1 16.9%, C/C(=C/c1oc2ccc(O)cc2c1[N+](=O)[O-])N(C)C 14.9%, O=S1(=O)N=C(Nc2ccc(N3CCOCC3)cc2)c2ccccc21 2.07%, CCN(CC)S(=O)(=O)c1ccc(NC2=NS(=O)(=O)c3ccccc32)cc1 1.99%, CC(=O)Nc1ccc(NC2=CC(=O)CC(C)(C)C2)cc1 7.91%, CC1(C)CC(=O)C=C(Nc2ccc(F)cc2)C1 -10%, N#CCc1ccc(Oc2ccc([N+](=O)[O-])cn2)cc1 5.55%, Cc1oc(-c2ccccc2)nc1C(=O)OCC(=O)NCc1ccc(Cl)cc1 -0.87%, CCCCn1c(N)c(N(CC(C)C)C(=O)c2ccc(Cl)c(S(=O)(=O)N3CCCC3)c2)c(=O)[nH]c1=O 5.8%, O=C(C1CCCN(Cc2ccccc2)C1)N1CCCCC1 (stereo unspecified) 21.6%, CN(Cc1ccccc1)C(=O)C1CCCN(Cc2cccc(Cl)c2)C1 (stereo unspecified) 3.69%, COc1ccc(CN2CCCC(C(=O)N3CCCCC3)C2)cc1 (stereo unspecified) 26.1%, COc1cccc(CN2CCCC(C(=O)N3CCCCC3)C2)c1 (stereo unspecified) 22.1%, COc1ccc(CN2CCCC(C(=O)N(C)Cc3ccccc3)C2)cc1OC (stereo unspecified) 27.7%, O=C(C1CCCN(Cc2ccc(Cl)cc2)C1)N1CCCCC1 (stereo unspecified) 24.9%, O=C(NNC(=O)c1cc2ccccc2o1)c1ccncc1 3.59%, Cc1cc(C[n+]2ccsc2N)c2ncccc2c1 4.36%, NC(=O)CC(NC(=O)c1ccc(Br)cc1)c1ccc(N2CCN(c3ccccn3)CC2)c([N+](=O)[O-])c1 (stereo unspecified) 4.07%
